Data as given in the supplement of paper PMC12282887.
± gives the standard deviation of the averaged measurements.

Assays:
Test in all cases: promoter activity interaction Z-score (Lux/OD deviation from empty-vector control); higher = stronger promoter induction by the compound
[1] = tested on: E. coli BW25113 acrABp lux reporter
Outline: (§1)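 E. coli BW25113, as wild type or one of three single-gene deletion strains, carried low-copy luxCDABE promoter reporters and grew in 40 µl LB Lennox in 384-well plates at 37°C, with OD600 and luminescence read every 30 min for 12 h. Each compound was run at four 1:2 dilutions in biological duplicates, integration spanned 0–8 h for wild type and 1–9 h for deletion strains, and wells under 10% of the median growth value were dropped. The score is the Z-transformed residual of growth-normalised luminescence fitted against a control.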

[2] = tested on: E. coli BW25113 micFp lux reporter
Outline: as §1

[3] = tested on: E. coli BW25113 ompFp lux reporter
Outline: as §1

[4] = tested on: E. coli BW25113 robp lux reporter
Outline: as §1

[5] = tested on: E. coli BW25113 soxSp lux reporter
Outline: as §1

[6] = tested on: E. coli BW25113 tolCp lux reporter
Outline: as §1

[7] = 17.4 µg/ml, genetic background: wild type
[8] = 17.4 µg/ml, genetic background: ΔmarA
[9] = 17.4 µg/ml, genetic background: Δrob
[10] = 17.4 µg/ml, genetic background: ΔsoxS
[11] = 34.9 µg/ml, genetic background: wild type
[12] = 34.9 µg/ml, genetic background: ΔmarA
[13] = 34.9 µg/ml, genetic background: Δrob
[14] = 34.9 µg/ml, genetic background: ΔsoxS
[15] = 69.8 µg/ml, genetic background: wild type
[16] = 69.8 µg/ml, genetic background: ΔmarA
[17] = 69.8 µg/ml, genetic background: Δrob
[18] = 69.8 µg/ml, genetic background: ΔsoxS
[19] = 139.6 µg/ml, genetic background: wild type
[20] = 139.6 µg/ml, genetic background: ΔmarA
[21] = 139.6 µg/ml, genetic background: Δrob
[22] = 139.6 µg/ml, genetic background: ΔsoxS

Compound: Nc1ccn(C[C@@H](CO)OCP(=O)(O)O)c(=O)n1 [Cidofovir]
- promoter activity interaction Z-score [1, 7]: -0.283 ± 0.054
- promoter activity interaction Z-score [1, 8]: 0.149 ± 0.3
- promoter activity interaction Z-score [1, 9]: -0.0654 ± 0.1
- promoter activity interaction Z-score [1, 10]: -0.0538 ± 0.14
- promoter activity interaction Z-score [1, 11]: 0.196 ± 0.13
- promoter activity interaction Z-score [1, 12]: -0.657 ± 0.64
- promoter activity interaction Z-score [1, 13]: 0.0446 ± 0.2
- promoter activity interaction Z-score [1, 14]: 0.215 ± 0.4
- promoter activity interaction Z-score [1, 15]: 0.219 ± 0.079
- promoter activity interaction Z-score [1, 16]: 0.553 ± 0.79
- promoter activity interaction Z-score [1, 17]: -0.00642 ± 0.084
- promoter activity interaction Z-score [1, 18]: 0.0852 ± 0.5
- promoter activity interaction Z-score [1, 19]: 0.22 ± 0.15
- promoter activity interaction Z-score [1, 20]: -0.132 ± 0.17
- promoter activity interaction Z-score [1, 21]: 0.233 ± 0.03
- promoter activity interaction Z-score [1, 22]: 0.385 ± 0.26
- promoter activity interaction Z-score [2, 7]: 0.0224 ± 0.19
- promoter activity interaction Z-score [2, 8]: 0.0154 ± 0.092
- promoter activity interaction Z-score [2, 9]: -0.0713 ± 0.17
- promoter activity interaction Z-score [2, 10]: 0.11 ± 0.48
- promoter activity interaction Z-score [2, 11]: -0.0338 ± 0.16
- promoter activity interaction Z-score [2, 12]: -0.00819 ± 0.0042
- promoter activity interaction Z-score [2, 13]: -0.103 ± 0.19
- promoter activity interaction Z-score [2, 14]: -0.106 ± 0.1
- promoter activity interaction Z-score [2, 15]: -0.121 ± 0.16
- promoter activity interaction Z-score [2, 16]: -0.0731 ± 0.046
- promoter activity interaction Z-score [2, 17]: -0.0746 ± 0.21
- promoter activity interaction Z-score [2, 18]: -0.0778 ± 0.17
- promoter activity interaction Z-score [2, 19]: -0.297 ± 0.16
- promoter activity interaction Z-score [2, 20]: -0.185 ± 0.15
- promoter activity interaction Z-score [2, 21]: -0.00734 ± 0.29
- promoter activity interaction Z-score [2, 22]: -0.28 ± 0.054
- promoter activity interaction Z-score [3, 7]: -0.101 ± 0.21
- promoter activity interaction Z-score [3, 8]: -0.0401 ± 0.19
- promoter activity interaction Z-score [3, 9]: -0.282 ± 0.46
- promoter activity interaction Z-score [3, 10]: 0.292 ± 0.4
- promoter activity interaction Z-score [3, 11]: 0.3 ± 0.056
- promoter activity interaction Z-score [3, 12]: -0.163 ± 0.48
- promoter activity interaction Z-score [3, 13]: 0.122 ± 0.34
- promoter activity interaction Z-score [3, 14]: 0.493 ± 0.19
- promoter activity interaction Z-score [3, 15]: 0.00967 ± 0.29
- promoter activity interaction Z-score [3, 16]: -0.0743 ± 0.39
- promoter activity interaction Z-score [3, 17]: -0.0183 ± 0.51
- promoter activity interaction Z-score [3, 18]: 0.835 ± 0.063
- promoter activity interaction Z-score [3, 19]: 0.281 ± 0.35
- promoter activity interaction Z-score [3, 20]: 0.0677 ± 0.43
- promoter activity interaction Z-score [3, 21]: 1.05 ± 0.56
- promoter activity interaction Z-score [3, 22]: 0.354 ± 0.32
- promoter activity interaction Z-score [4, 7]: 0.0479 ± 0.44
- promoter activity interaction Z-score [4, 8]: -0.325 ± 0.089
- promoter activity interaction Z-score [4, 9]: -0.283 ± 0.23
- promoter activity interaction Z-score [4, 10]: 0.755 ± 0.19
- promoter activity interaction Z-score [4, 11]: 0.8822 ± 0.0041
- promoter activity interaction Z-score [4, 12]: -0.684 ± 0.34
- promoter activity interaction Z-score [4, 13]: 0.316 ± 0.54
- promoter activity interaction Z-score [4, 14]: 0.739 ± 0.8
- promoter activity interaction Z-score [4, 15]: -0.0584 ± 0.52
- promoter activity interaction Z-score [4, 16]: -0.117 ± 0.21
- promoter activity interaction Z-score [4, 17]: 0.528 ± 1.2
- promoter activity interaction Z-score [4, 18]: 0.716 ± 0.15
- promoter activity interaction Z-score [4, 19]: 0.0675 ± 0.18
- promoter activity interaction Z-score [4, 20]: -0.557 ± 0.22
- promoter activity interaction Z-score [4, 21]: 0.839 ± 0.21
- promoter activity interaction Z-score [4, 22]: 0.434 ± 0.44
- promoter activity interaction Z-score [5, 7]: 0.0175 ± 0.013
- promoter activity interaction Z-score [5, 8]: 0.0495 ± 0.085
- promoter activity interaction Z-score [5, 9]: -0.108 ± 0.04
- promoter activity interaction Z-score [5, 10]: 0.122 ± 0.064
- promoter activity interaction Z-score [5, 11]: -0.0402 ± 0.16
- promoter activity interaction Z-score [5, 12]: 0.0487 ± 0.082
- promoter activity interaction Z-score [5, 13]: 0.0552 ± 0.025
- promoter activity interaction Z-score [5, 14]: 0.246 ± 0.033
- promoter activity interaction Z-score [5, 15]: -0.0559 ± 0.065
- promoter activity interaction Z-score [5, 16]: 0.167 ± 0.11
- promoter activity interaction Z-score [5, 17]: -0.0558 ± 0.063
- promoter activity interaction Z-score [5, 18]: 0.254 ± 0.11
- promoter activity interaction Z-score [5, 19]: 0.021 ± 0.14
- promoter activity interaction Z-score [5, 20]: -0.0152 ± 0.023
- promoter activity interaction Z-score [5, 21]: 0.0293 ± 0.054
- promoter activity interaction Z-score [5, 22]: -0.0927 ± 0.013
- promoter activity interaction Z-score [6, 7]: 0.134 ± 0.031
- promoter activity interaction Z-score [6, 8]: 0.258 ± 0.13
- promoter activity interaction Z-score [6, 9]: -0.735 ± 1.3
- promoter activity interaction Z-score [6, 10]: -0.0946 ± 0.53
- promoter activity interaction Z-score [6, 11]: -0.218 ± 0.42
- promoter activity interaction Z-score [6, 12]: -0.677 ± 0.19
- promoter activity interaction Z-score [6, 13]: 0.0662 ± 0.039
- promoter activity interaction Z-score [6, 14]: 1.55 ± 0.98
- promoter activity interaction Z-score [6, 15]: -0.434 ± 0.14
- promoter activity interaction Z-score [6, 16]: -0.318 ± 0.84
- promoter activity interaction Z-score [6, 17]: -0.696 ± 1
- promoter activity interaction Z-score [6, 18]: -0.168 ± 1
- promoter activity interaction Z-score [6, 19]: -0.582 ± 0.18
- promoter activity interaction Z-score [6, 20]: -0.123 ± 0.94
- promoter activity interaction Z-score [6, 21]: 0.23 ± 0.54
- promoter activity interaction Z-score [6, 22]: -0.453 ± 0.91
